Only some compounds are listed: those with a hit (about 4.7% of all), similar ones and a draw of the others.
D1 ag: agonists of human D1 dopamine receptor; P21728; HEK293 T-REx D1 cells, calcium flux, agonist mode; activation, % at 2 µM; hit rate 1% among 360,000; note: 0% is about no effect
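Agonism was scored from calcium flux recorded over 180 s (1 read/s) after pintool compound addition, following a 10-cycle baseline. Cells were inducible force-coupled HEK293 TREx D1, plated overnight at 30 C and loaded with no-wash calcium dye.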
TRHR agonist: activates the human TRH receptor | TRHR cells, calcium flux fluo-8, FDSS agonist mode | hit rate 0.18% among 360,000 | activation, % at 2 µM; note: 0% is about no effect
Target sequence (P34981 whole entry, looked up): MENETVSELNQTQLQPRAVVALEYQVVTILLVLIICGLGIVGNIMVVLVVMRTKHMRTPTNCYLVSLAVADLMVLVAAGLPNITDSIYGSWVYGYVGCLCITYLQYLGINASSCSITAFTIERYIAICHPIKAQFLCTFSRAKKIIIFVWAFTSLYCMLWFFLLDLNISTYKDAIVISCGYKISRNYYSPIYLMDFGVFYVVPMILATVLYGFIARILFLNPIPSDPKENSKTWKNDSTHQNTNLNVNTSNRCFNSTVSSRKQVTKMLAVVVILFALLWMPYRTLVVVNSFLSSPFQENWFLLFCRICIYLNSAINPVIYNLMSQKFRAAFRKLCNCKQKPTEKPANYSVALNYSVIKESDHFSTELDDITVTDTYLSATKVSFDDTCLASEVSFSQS
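Steps: seed TRHR cells overnight; add fluo-8 no-wash Ca dye, RT 30 min–1.5 h; record 10 s baseline; pin-transfer compounds; monitor fluorescence 1 cycle/s for the agonist window. Calcium increases flag candidate agonists.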
D1 antag: blocks dopamine activation of the human D1 receptor; activity change, negative = inhibition, % at 10 µM; hit rate 3.2% among 360,000; P21728; HEK293 TREx D1 cells, calcium flux, dopamine EC80; active compounds read low; in the data active = activity change below about -30%; note: % is set by controls: 0 for no effect and ±100 for the full control effect
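Inducible Hek293 Trex D1 cells (tetracycline, overnight, 30 C). Calcium dye 30–90 min RT. Antagonist mode: EC80 dopamine added after 180 s compound read.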
TRHR enhancer: TRH receptor (human) allosteric enhancement; P34981; TRHR cells, fluo-8 calcium fluorescence, EC20 TRH enhancement; enhancement, % at 2 µM; hit rate 0.66% among 360,000; AID 493056; in the data active = enhancement above about 30%; note: 0% is about no effect
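TRHR-expressing cells loaded with fluo-8 calcium dye were read kinetically (ex 480/em 530) during compound addition, then stimulated with an EC20 of TRH (10 nM final). Enhancement of the Gq-mediated intracellular calcium response was scored.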
D1 PAM: enhances dopamine response at the human D1 receptor; hit rate 0.036% among 360,000; AID 504651; potentiation, % at 10 µM; HEK293 TREx D1 cells, calcium flux, dopamine EC20 potentiation; in the data active = potentiation above about 30%; note: 0% is about no effect
Starred values were filed as active, the others as inactive; nt = no result given. Cut-off read from the data, not from the text of the source, unless noted: active = activation above about 30%; inactive = the rest.

SMILES | D1 ag | TRHR agonist | D1 antag | TRHR enhancer | D1 PAM
COc1cc2c(=O)c(C(=O)c3ccc(C)c(C)c3)cn(Cc3ccc(F)cc3)c2cc1OC | 3.0 | 0.0 | 20.2 | -2.5 | -3.6
O=C(COc1ccc(Cl)cc1)NCCc1csc(-c2ccc(C(F)(F)F)cc2)n1 | 10.4 | 0.8 | -35.9* | 10.7 | -3.4
O=C(NCC(F)(F)F)Nc1ccccn1 | 1.8 | 0.1 | 2.5 | -6.8 | -1.2
CCOC(=O)c1c(NS(=O)(=O)c2cccc(OC)c2)sc2c1CCC2 | 63.6* | -0.7 | -8.2 | 5.2 | -0.2
COc1cc(S(=O)(=O)NCc2ccc3c(c2)OCO3)ccc1F | 4.4 | -0.4 | -12.9 | -6.8 | -7.8
COc1ccc(-c2cc3ccc(OCC(N)=O)cc3oc2=O)cc1OC | 2.1 | 1.2 | 6.6 | 2.8 | -2.3
COc1ccc(C(=O)Oc2ccc(C3NC(=O)c4c(sc5c4CCN(C)C5)N3)cc2OC)cc1 (configuration not stated) | 17.0 | 50.3* | -9.2 | 7.3 | -3.5
Cc1ccc(CNC(=O)CCCn2nc(C)n3ccnc3c2=O)cc1 | 3.4 | -0.1 | -2.1 | 8.5 | -3.0
COc1cccc(N2CCN(C(=O)CCn3nc(C)c(S(=O)(=O)N4CCCC4)c3C)CC2)c1 | -0.2 | -1.5 | -1.9 | 5.8 | 0.1
Cn1c(-c2cccc(Br)c2)cnc1NCc1cccnc1 | 2.1 | -1.2 | -9.3 | 6.0 | -10.1
O=C(NCc1ccc2c(c1)OCO2)C(=O)NCC1OCCN1S(=O)(=O)c1ccc(Cl)cc1 (configuration not stated) | 3.2 | -0.6 | -30.8* | -3.7 | -3.2
Cc1c(Br)cnn1C(C)C(=O)N1CCN(c2ccccc2F)CC1 (configuration not stated) | 1.8 | -0.2 | -1.5 | -5.4 | -3.1
CCc1ccc(NC(=O)c2sc3nc(C)cc(C)c3c2NC(=O)c2ccccc2)cc1 | -0.8 | -3.9 | -3.1 | 2.7 | -3.0
CCC(C)[C@H](N)c1nnc(SCc2ccc(Cl)c(Cl)c2)o1 (some centres not stated) | 54.1* | -1.5 | 0.8 | 7.3 | -3.4
CN(C)c1ccc(P(=O)(OCc2ccccc2)C(O)c2cccnc2)cc1 (configuration not stated) | 7.0 | -0.2 | 11.2 | 0.7 | -6.1
OC(CNC1CCCC1)COc1ccccc1Br (configuration not stated) | 12.7 | -0.6 | -36.2* | 8.0 | -7.8
Cc1ccc(C(=O)NCCn2c(C)cc3ccccc32)cc1C | 0.9 | 0.0 | -13.3 | -5.1 | -5.6
C/C(=N/NC(=O)CNC(=O)c1cccnc1)c1ccc(Cl)c(Cl)c1 | -0.5 | 0.2 | -1.9 | 1.6 | -1.9
CCN(CC)CCNCC(O)(c1ccc(Cl)cc1)c1ccc(Cl)cc1 | 32.3* | 4.7 | -27.6 | -3.6 | -7.4
Oc1c(C=C2N=c3ccccc3=N2)sc(=S)n1-c1ccccc1 | 7.9 | -1.0 | -2.7 | 3.4 | -5.8
NNC(=O)C(C(=O)OCc1ccccc1)c1ccccc1 (configuration not stated) | 2.2 | 1.6 | -0.2 | 1.9 | -0.7
COC(=O)c1nc(NC(=O)c2ccc(Br)cc2)n[nH]1 | -0.2 | 0.0 | 0.8 | 0.4 | -2.6
O=c1c(N2CCCCC2)csc2ccc(F)cc12 | 3.5 | 0.3 | -74.8* | 0.6 | 4.9
CCn1cc2nc(SCc3cccc(C(F)(F)F)c3)n(Cc3ccc(Cl)cc3)c(=O)c2n1 | 8.4 | 2.1 | 34.1 | -5.9 | -4.5
Cc1ccc(CNC(=O)c2cccc(Nc3nc4ccccc4n4nnnc34)c2)cc1 | 2.6 | 0.8 | 12.6 | 1.2 | -2.6
SMILES | D1 ag | TRHR agonist | D1 antag | TRHR enhancer | D1 PAM
Cc1c(NC(=O)/C=C/c2ccc(S(=O)(=O)N3CCOCC3)cc2)c(=O)n(-c2ccccc2)n1C | 0.6 | 0.5 | -8.1 | 33.7* | -0.6
CC(=O)Nc1ccc(Nc2c3c4c(cccc4n(C)c2=O)C(=O)c2ccccc2-3)cc1 | 13.3 | 5.0 | 17.9 | -6.4 | 14.6
CN(C)CC/C=C1/c2ccccc2COc2ccccc21 | 8.6 | 0.6 | -74.5* | -3.1 | -3.5
Cc1ccc(Sc2ncnc3onc(C)c23)c(C)c1 | -2.8 | -0.6 | nt | 0.8 | -2.8
S=c1[nH]ncn1/N=C/c1ccc(Br)cc1 | 0.2 | -1.4 | 11.7 | -6.8 | 3.3
O=C(Nc1ccccc1N1CCCC1)c1cccc(Cl)c1Cl | 1.7 | -0.7 | -31.7* | -7.6 | -1.6
CC(C)CC(C(=O)O)C(C)CC(=O)Nc1ccn(-c2ccccc2)n1 (configuration not stated) | 1.6 | 0.0 | -13.3 | -0.6 | -1.3
CCc1ccccc1NC(=O)c1ccc2c(c1)nnn2C1CCCC1 | 4.5 | -0.5 | -30.5* | 0.6 | 0.5
CC(Sc1nnnn1C1CC1)C(=O)N1CC(=O)Nc2ccccc21 (configuration not stated) | 1.5 | -1.1 | -32.1* | -7.4 | -2.6
COC(=O)N1CCN(c2ccc(Cl)c(Cl)c2)CC1 | 12.7 | 0.1 | -5.7 | -1.6 | 5.0
COc1cc(C(=O)N2c3ccccc3CCC2C)cc(OC)c1OC (configuration not stated) | -0.2 | 0.5 | -24.3 | 1.2 | 2.7
COc1ccccc1N1CCN(C(=O)C2CCCN(S(=O)(=O)c3ccc4c(c3)oc(=O)n4C)C2)CC1 (configuration not stated) | 15.3 | -0.4 | 0.2 | -4.2 | -9.5
O=C(C1CC1)N1CCc2cc(Br)cc(S(=O)(=O)Nc3ccc(F)c(F)c3)c21 | 9.2 | -0.2 | -31.2* | -7.1 | 0.2
O=C(/C=C/c1cccc2ccccc12)c1ccncc1 | 1.9 | 2.4 | 2.0 | 6.2 | -3.5
CC1CCCCN1CCNC(=O)C1CCN(S(=O)(=O)c2cccc3cccnc23)CC1 (configuration not stated) | -0.9 | 0.2 | 0.5 | 31.4* | -0.4
C=CCc1c(C)nc(N2CCSCC2)[nH]c1=O | 2.9 | 0.2 | -2.1 | -1.5 | -4.8
Cc1cc(CNC(=O)COc2ccccc2)c2ccccc2n1 | 14.1 | -0.3 | -35.4* | -4.8 | 2.7
c1ccc(-n2cnc3cc(NCc4ccccn4)ccc32)cc1 | 0.0 | -0.5 | 0.2 | -2.2 | -3.8
N#Cc1c(-c2ccccc2)cc(C2CC2)nc1SCC(=O)c1cccs1 | 32.3* | 7.8 | -1.9 | -12.2 | 1.1
COc1ccc2c(c1)[nH]c1c(=O)n(N)cnc12 | 0.9 | 0.1 | 2.2 | 1.1 | -5.0
CCOC(=O)C(NC(=O)c1cccc(Cl)c1)(OCc1ccc(F)cc1)C(F)(F)F (configuration not stated) | 13.5 | -2.8 | -34.9* | 12.5 | -3.4
O=C(NCCCN=C1NS(=O)(=O)c2ccccc21)c1ccc(S(=O)(=O)N2CCCCC2)cc1 | 7.3 | -0.9 | -35.1* | -4.9 | -0.6
O=C(OCn1ncc(Cl)c(Cl)c1=O)c1ccc(C(F)(F)F)cc1 | 0.5 | 0.1 | -48.3* | -13.3 | -4.2
Cc1cc(OCCOCCNC(C)C)cc(C)c1Cl | 20.4 | 2.8 | -7.5 | 4.6 | -6.3

Screens: PubChem, National Center for Advancing Translational Sciences (NCATS)
